# Test results reported in PubChem BioAssay AID588689 (Southern Research Specialized Biocontainment Screening …, 2011).
# Out of some 340,000 compounds screened, about 1,000 (0.29%) were called active. Cut-off read from the data, not from the text of the source: inconclusive = inhibition above about 29% without an active follow-up result; inactive = below that. These entries were drawn from the full list. Entries with a potency or affinity are not part of this list.
# Target: Genome polyprotein (Dengue virus type 2 (strain 16681-PDK53)) (UniProt P29991)
# Assay: flavivirus cap methylation enzyme inhibition – biochemical, confirmation dose response, primary screen (AID 588689)
# Details: Dengue-2 NS5 methyltransferase capping enzyme assay, at 25 µM, stronger effect = higher value
# [1] = measured here: pilot screen replicate inhibition
SMILES,inhibition,inhibition [1] [%]
CCCOc1ccccc1N/C(=N/c1nc(C)cc(C)n1)NC(=O)Nc1ccc(Cl)cc1,-4.07% (inactive),–
Oc1ccc(C[C@H]2CNCCN2CCc2cccc3ccccc23)cc1,6.4% (inactive),–
O=C(NCCCO)c1cc2ccccc2[nH]1,-9.54% (inactive),–
O=C1Nc2ccccc2C12NCCc1c2[nH]c2ccccc12 (stereo unspecified),6.48% (inactive),–
O=C(O)c1ccccc1-c1ccccc1C(=O)Nc1ccc2c(c1)[nH]c(=O)c1ccccc12,9.14% (inactive),–
O=C(O)c1ccccc1-c1ccccc1C(=O)Nc1ccc2oc(=O)c3ccccc3c2c1,11.5% (inactive),–
CCC(NS(=O)(=O)c1ccc(OC)cc1)C(=O)NCCc1ccccc1 (stereo unspecified),-3.31% (inactive),–
Cc1ccc(OCC(=O)Sc2ccc(C)cc2)cc1,-33.2% (inactive),–
CC1(C)[C@@H](O)CC[C@]2(C)[C@H]3C(=O)C=C4[C@@H]5C[C@@](C)(C(=O)O)CC[C@]5(C)CC[C@@]4(C)[C@]3(C)CC[C@@H]12,-0.73% (inactive),–
Cc1sc2ncnc(N3CCC(C(=O)Nc4sc5c(c4C(N)=O)CCC(C)C5)CC3)c2c1C (stereo unspecified),0% (inactive),–
Cc1cccc(CCNC(=O)CCc2nnc(CCc3ccccc3)o2)n1,-0.91% (inactive),–
CC(NC(=O)c1ccco1)C(=O)NC(C)c1cc(F)c(Cl)cc1Cl (stereo unspecified),-1.62% (inactive),–
COc1ccc(CC(=O)Nc2ccc(S(=O)(=O)N3CCOCC3)cc2)cc1,0% (inactive),–
O=C(COC(=O)c1ccc([N+](=O)[O-])o1)NCc1ccc2c(c1)OCO2,0% (inactive),–
O=C(O)c1cccc(-n2cccc2/C=C\[N+](=O)[O-])c1,0.75% (inactive),–
O=C(O)c1cccc(-n2cccc2/C=N/O)c1,0% (inactive),–
O=C(N/C(=C\c1cccnc1)C(=O)N1CCC(O)CC1)c1ccccc1,-1.67% (inactive),–
CC(=O)Nc1ccc(S(=O)(=O)NCCC(=O)OCC(=O)c2ccc(Br)cc2)cc1,-10.1% (inactive),–
Cc1ccc(C)n1N1C(=O)/C(=C\c2ccc(Cl)cc2)SC1=S,6.92% (inactive),–
CC(=O)NN1C(=O)/C(=C\c2ccc(Cl)cc2)SC1=S,1.78% (inactive),–

SMILES,inhibition,inhibition [1] [%]
COc1ccc(-c2nc(CS(=O)CC(=O)NCc3ccc(F)cc3)c(C)o2)cc1 (stereo unspecified),-10.5% (inactive),–
COc1cc(C(=O)NCCC(c2ccccc2)c2ccccc2)cc(OC)c1OC,-9.51% (inactive),–
CC1=NN(c2ccccc2)C(=O)/C1=C\c1sccc1C,3.11% (inactive),–
CC(=O)c1ccc(OC(=O)c2cccs2)cc1,-2.4% (inactive),–
CC1=NN(c2ccccc2)C(=O)/C1=C\c1cc(C)n(-c2ccccc2)c1C,-4.02% (inactive),–
CC1=NN(c2ccc(Br)cc2)C(=O)/C1=C/c1cccs1,22% (inactive),–
CC1=NN(c2ccccc2)C(=O)/C1=C/c1ccc[nH]1,-6.55% (inactive),–
CCOc1cc(/C=C2/C(=O)N(c3ccccc3)N=C2C)ccc1OC(=O)c1cccs1,8.81% (inactive),–
CC1=NN(c2ccccc2)C(=O)/C1=C/C=C/c1ccccc1,0.72% (inactive),–
CC1=NN(c2ccccc2)C(=O)/C1=C/N(C)C,2.35% (inactive),–
COCCN(C(=O)COC(=O)C(c1ccccc1)c1ccccc1)c1c(N)n(Cc2ccccc2)c(=O)[nH]c1=O,0% (inactive),–
CCC(C(=O)OCC(=O)N(C)c1c(N)n(Cc2ccccc2)c(=O)[nH]c1=O)c1ccccc1 (stereo unspecified),-2.91% (inactive),–
COc1cccc(N2C(=O)Nc3ccc(Br)cc3C2(O)C(=O)NCCCOC(C)C)c1 (stereo unspecified),-4.76% (inactive),–
Cc1cc(C)c(C)c(S(=O)(=O)NCCN2CCOCC2)c1C,6.21% (inactive),–
COC(=O)c1ccc(CSC2=NC[C@@H]3[C@@H]4C(=O)N(C)C(=O)[C@@H]4[C@](C)(C(=O)OC)N23)cc1,-0.66% (inactive),1.52
CCOc1ccc(C(=O)NCC(=O)NCCCSc2ccccc2)cc1OCC,-5.91% (inactive),–
CCOC(=O)N1CCN(CC(=O)c2ccc(O)c(C)c2O)CC1,0.45% (inactive),–
CC1=NN(c2ccccc2)C(=O)/C1=C\c1ccc(Br)s1,-0.88% (inactive),–
COc1ccc(/C=C2/C(=O)N(c3ccccc3)N=C2C)cc1Br,18.3% (inactive),–
CC1=NN(c2ccccc2)C(=O)/C1=C\N(O)c1ccccc1,1.98% (inactive),-1.18

SMILES,inhibition,inhibition [1] [%]
CC1=NN(c2ccccc2)C(=O)/C1=C\c1cc(C)n(C)c1C,0% (inactive),–
CC1=NN(c2ccccc2)C(=O)/C1=C\c1cn(-c2ccccc2)nc1C,3.59% (inactive),–
COc1ccccc1/C=C1/C(=O)N(c2ccc([N+](=O)[O-])cc2)N=C1C,3.11% (inactive),–
OCCC1CN(Cc2cc3c(cc2Cl)OCO3)CCN1Cc1ccccc1 (stereo unspecified),1.46% (inactive),–
CCN(CC)S(=O)(=O)c1cc(NC(=O)CSc2nnc(N)s2)ccc1C,0.37% (inactive),–
COc1ccc(C(=O)NC(=S)Nc2cccnc2)cc1[N+](=O)[O-],6.37% (inactive),–
CC(C)C(=O)NNS(=O)(=O)c1ccccc1[N+](=O)[O-],-1.48% (inactive),–
Cc1nn(-c2ccc(F)cc2)c(Cl)c1C(=O)N(C)CC(=O)Nc1cccc(F)c1,-5.05% (inactive),–
CCCC(=O)N(c1ccc(C(=O)O)cc1)c1nc(-c2ccccc2)c(C)s1,-13.9% (inactive),–
Cc1c(Br)c(=O)oc2c(Br)c(O)ccc12,-1.45% (inactive),–
Cc1c(Br)c(=O)oc2c(Br)c(O)c(O)cc12,6.73% (inactive),–
CCOC(=O)C(=O)NNc1ccccc1OC,-3.11% (inactive),–
Cc1ccc(Cc2c(-c3ccc(Cl)cc3)nc3ccc(Cl)cn23)cc1,7.95% (inactive),–
C#CCOc1ccc(Cl)cc1/C=C1/C(=O)ON=C1C,10.6% (inactive),–
COc1ccc(/C=C2/C(=O)ON=C2C)cc1Br,17.8% (inactive),–
CCOc1cc(/C=C2/C(=O)ON=C2C)cc(Br)c1O,-74.3% (inactive),–
C#CCOc1c(Cl)cc(/C=C2/C(=O)ON=C2C)cc1OC,19.6% (inactive),–
COc1ccc(/C=C2/C(=O)ON=C2C)cc1Cl,5.23% (inactive),–
S=C(NCCc1c[nH]c2ccccc12)NC1CC1,2.32% (inactive),–
